Records with an inconclusive call do not appear. Calls of active or inactive are those of the source. Calls come from the whole dose curve; as a rule, active = well fitted curve in the direction sought with a large enough effect; inconclusive = small, poorly fitted or top-dose-only effect, or another doubt; inactive = no such curve, though single readings can be large; an effect the other way counts as inactive or inconclusive.
Assays:
[1] = biological target: Glutathione peroxidase 1 (Homo sapiens) (UniProt P07203); assay: Primary qHTS Assay for Inhibitors of Recombinant Selenoprotein Glutathione Peroxidase 1 (GPX1) (AID 1845191); note: nearly all actives have a fitted effect of over 65% in size; for activity, negative = inhibition: % is set by controls: 0 for no effect and ±100 for the full control effect
Outline: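 GPX1 10 nM, GR 100 nM, GSH 1 mM, NADPH 0.5 mM, CHP 0.5 mM (final). 30-min cpd preincubation, RT. Ex340/Em450 read t=0, t=15 min.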

[2] = biological target: Phospholipid hydroperoxide glutathione peroxidase GPX4 (Homo sapiens) (UniProt P36969); assay: Primary qHTS Assay for Inhibitors of Recombinant Selenoprotein Glutathione Peroxidase 4 (GPX4) (AID 1845192); note: nearly all actives have a fitted effect of over 65% in size; for activity change, negative = inhibition: series mostly up to about 50 µM; % is set by controls: 0 for no effect and ±100 for the full control effect
Outline: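 qHTS, GR-coupled: GPX4 200 nM + cpd 30 min RT → GSH 1 mM, NADPH 0.5 mM, GR 100 nM → CHP 0.5 mM start; fluor 340/450 at t0 and t15 min; no-enzyme wells as control.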

[3] = biological target: Luciferin 4-monooxygenase (Photinus pyralis) (UniProt P08659); assay: Primary firefly luciferase (FLuc) qHTS assay for identification of artifact compounds. (AID 1845220); note: nearly all actives have a fitted effect of over 60% in size;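 for activity change, negative = inhibition: series mostly up to about 54 µM; plate controls were DMSO vehicle for no effect and no enzyme for full effect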
Outline: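 qHTS, 15 min compound preincubation with substrate (10 uM luciferin, 10 uM ATP) at RT, then 10 nM FLuc; 5 min; luminescence; % inhibition vs no-enzyme/DMSO controls, 4-parameter Hill fit.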

[4] = Primary fluorescence-based thiol-reactive (MSTI) qHTS assay for identification of artifact compounds. (AID 1845221); note: nearly all actives have a fitted effect of over 65% in size; note: potency is the fitted concentration of half-maximal effect;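 for activity change, negative = thiol reactive: series mostly up to about 54 µM; thiol-reactive compounds lower the probe fluorescence signal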
Outline: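 One-hour, room-temperature, dark incubation of compound with 4 uM MSTI in PBS (pH 7.4, 2% DMSO) precedes a fluorescence read at 525 nm excitation, 598 nm emission; Hill-equation fitting yields concentration-response values.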

[5] = system: Nanoluciferase (engineered Oplophorus gracilirostris luciferase); assay: Primary Nanoluciferase (NLuc) qHTS assay for identification of artifact compounds. (AID 1845222); note: series mostly up to about 54 µM
Outline: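 Luminescence read-out of secreted NLuc in S16 cell conditioned medium (1:55); compounds tested with 15 min RT preincubation, then Nano-Glo substrate 1:100, 5 min. % inhibition vs no-enzyme and DMSO controls, 4-parameter Hill fit.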

[6] = Primary redox qHTS assay for identification of artifact compounds. (AID 1845223);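 note: 0% = DMSO and 100% = reference compound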
Outline: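 Redox-cycling detection via DTT (250 uM final) oxidation coupled to Amplex Red (25 uM)/HRP (250 mU/mL) in HBSS. 15 min preincubation plus 30 min after DTT, room temperature. Ex/Em 525/598 nm; 4-parameter Hill fit against DMSO and 10 uM DA3003.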

Chain of Glutathione peroxidase 1 (Homo sapiens) (P07203 whole entry, looked up): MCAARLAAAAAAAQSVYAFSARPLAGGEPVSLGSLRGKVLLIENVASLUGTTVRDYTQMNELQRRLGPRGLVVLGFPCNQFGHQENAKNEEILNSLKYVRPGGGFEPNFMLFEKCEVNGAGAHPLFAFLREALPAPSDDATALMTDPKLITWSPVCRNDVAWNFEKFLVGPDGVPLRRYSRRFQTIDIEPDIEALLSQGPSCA
Chain of Phospholipid hydroperoxide glutathione peroxidase GPX4 (Homo sapiens) (P36969 whole entry, looked up): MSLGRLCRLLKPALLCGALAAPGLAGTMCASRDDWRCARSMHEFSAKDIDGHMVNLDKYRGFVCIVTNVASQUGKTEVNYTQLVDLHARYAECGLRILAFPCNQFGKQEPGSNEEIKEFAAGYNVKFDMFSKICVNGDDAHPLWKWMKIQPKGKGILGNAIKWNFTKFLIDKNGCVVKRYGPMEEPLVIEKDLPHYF

FC(F)(F)c1cc(C(F)(F)F)c2ccc3nc(-c4nnco4)cn3c2n1
inactive: Potency [1] | Potency [2] | Potency [3] | Potency [4] | Potency [5] | Potency [6]

COC(=O)C[C@@H]1C(C(=O)O)=CO[C@@H](O[C@@H]2O[C@H](CO)[C@@H](O)[C@H](O)[C@H]2O)/C1=C\COC(=O)/C=C\c1ccccc1
inactive: Potency [1] | Potency [2] | Potency [3] | Potency [4] | Potency [5] | Potency [6]

C=C1CC23CCC4[C@@](C)(CCC[C@@]4(C)C(=O)O)C2CCC1C3 (some centres undefined)
inactive: Potency [1] | Potency [2] | Potency [3] | Potency [4] | Potency [5] | Potency [6]

O=C(CCO[C@@H]1O[C@H](CO)[C@@H](O)[C@H](O)[C@H]1O)c1ccc(O)cc1
inactive: Potency [1] | Potency [2] | Potency [3] | Potency [4] | Potency [5] | Potency [6]

C=C1C(OC(C)=O)C(=O)C2C(C)(C)C(OC(C)=O)CCC2(C)C1CC(OC(C)=O)/C(C)=C/COC(C)=O (centres undefined)
inactive: Potency [1] | Potency [2] | Potency [3] | Potency [4] | Potency [5] | Potency [6]

CC(=O)OC[C@@]12[C@H](O)C[C@]3(C)C(=CCC4[C@@]5(C)CC[C@H](O[C@@H]6O[C@H](C(=O)O)[C@@H](O[C@@H]7O[C@H](CO)[C@@H](O)[C@H](O)[C@H]7O)[C@H](O)[C@H]6O[C@@H]6O[C@H](CO)[C@@H](O)[C@H](O)[C@H]6O)[C@](C)(CO)C5CC[C@]43C)[C@@H]1CC(C)(C)[C@@H](OC(C)=O)[C@@H]2O (some centres undefined)
inactive: Potency [1] | Potency [2] | outcome [3] inactive [at 11.6 µM] | activity change, negative = thiol reactive [4] 182% [at 11.5 µM] | activity, negative = inhibition [5] 3.06% [at 11.6 µM] | redox activity (% of DA3003) [6] 7.21% [at 11.5 µM]

CCOc1ccc(-c2ccc(Cn3c(CC(C)(C)C(=O)O)c(SC(C)(C)C)c4cc(OCc5ccc(C)cn5)ccc43)cc2)cn1
inactive: Potency [1] | Potency [2] | Potency [3] | Potency [4] | Potency [5] | Potency [6]

O=C(NN1CCCCC1)c1nn(-c2ccc(Cl)cc2Cl)c(-c2ccc(C#Cc3ccc(C(F)(F)F)cc3)s2)c1CNS(=O)(=O)N1CCCC1
inactive: Potency [1] | Potency [2] | Potency [3] | Potency [4] | Potency [5] | Potency [6]

CCC/C=C/C(=O)O[C@H]1CC(C)(C)CC2[C@]13[C@H](O)O[C@@]21CCC2[C@@]4(C)CC[C@H](O[C@@H]5O[C@H](C(=O)O)[C@@H](O)[C@H](O[C@@H]6O[C@H](CO)[C@H](O)[C@H](O)[C@H]6O[C@@H]6O[C@@H](C)[C@H](O)[C@@H](O)[C@H]6O[C@@H]6OC[C@](O)(CO)[C@H]6O)[C@H]5O[C@@H]5O[C@H](CO)[C@H](O)[C@H](O)[C@H]5O)C(C)(C)C4CC[C@@]2(C)[C@]1(C)C[C@H]3OC(C)=O (some centres undefined)
inactive: outcome [1] inactive [at 9.52 µM] | activity change, negative = inhibition [2] -8.75% [at 9.73 µM] | outcome [3] inactive [at 11.6 µM] | activity change, negative = thiol reactive [4] 179% [at 11.5 µM] | activity, negative = inhibition [5] 4.57% [at 11.6 µM] | redox activity (% of DA3003) [6] -2.32% [at 11.5 µM]

CC12CC34C=CC(=O)C(C)(CCC(=O)O)C3C(CC1C4)O2 (centres undefined)
inactive: Potency [1] | Potency [2] | Potency [3] | Potency [4] | Potency [5] | Potency [6]

CC1CCC2(O1)C(C)(C)CC(O[C@@H]1O[C@H](CO[C@@H]3OC[C@](O)(CO)[C@H]3O)[C@@H](O)[C@H](O)[C@H]1O)CC2(C)O (some centres undefined)
inactive: Potency [1] | Potency [2] | Potency [3] | Potency [5] | Potency [6]
active: Potency [4] 13 µM

Nc1ncnc2c1ncn2[C@H]1CCCO1
inactive: Potency [1] | Potency [2] | Potency [3] | Potency [4] | Potency [5] | Potency [6]

C[C@H]1[C@H](C)CC[C@]2(C(=O)O)CC[C@]3(C(=O)O)C(=CCC4[C@@]5(C)CC[C@H](O[C@@H]6O[C@H](C)[C@@H](O)[C@H](O)[C@H]6O)C(C)(C)C5CC[C@]43C)[C@H]12 (some centres undefined)
inactive: Potency [1] | Potency [2] | Potency [3] | Potency [4] | Potency [5] | Potency [6]

COC(=O)[C@H](CC1C=NC=N1)NCC12CC3CC(CC(C3)C1)C2 (some centres undefined)
inactive: Potency [1] | Potency [2] | Potency [3] | Potency [4] | Potency [5] | Potency [6]

CC(=O)O[C@@H]1C[C@@]23C[C@@]24CC[C@H](OC2OC[C@@H](O)[C@H](O)[C@H]2O)C(C)(C)[C@@H]4CC[C@H]3[C@]2(C)CC3OC4(C[C@@H](C)C3[C@@]12C)OCC1(C)OC14 (some centres undefined)
inactive: Potency [1] | Potency [2] | Potency [3] | Potency [4] | Potency [5] | Potency [6]

CC1OC(OC2C(O)C(C(=O)O)OC(OC3CCC4(C)C(CCC5(C)C4C=CC4=C6CC(C)(C)CC(O)C6(C)CCC45C)C3(C)C)C2OC2OCC(O)C(O)C2O)C(O)C(O)C1O (centres undefined)
inactive: Potency [1] | Potency [2] | outcome [3] inactive [at 11.6 µM] | activity change, negative = thiol reactive [4] 161% [at 11.5 µM] | activity, negative = inhibition [5] -10.9% [at 11.6 µM] | redox activity (% of DA3003) [6] 18.4% [at 11.5 µM]

CCC(=O)O[C@]1(C(=O)CCl)[C@@H](C)C[C@H]2[C@@H]3C[C@H](F)C4=CC(=O)C=C[C@]4(C)[C@@]3(F)[C@@H](O)C[C@@]21C
inactive: Potency [1] | Potency [2] | Potency [3] | Potency [4] | Potency [5] | Potency [6]

CCNC(=O)[C@H]1O[C@H](n2cnc3c(NCC(c4ccccc4)c4ccccc4)nc(C(=O)NCCNC(=O)NC4CCN(c5ccccn5)CC4)nc32)[C@H](O)[C@@H]1O
inactive: Potency [1] | Potency [2] | Potency [3] | Potency [4] | Potency [5] | Potency [6]

CC1(C)CCC(C)(C)c2cc3c(cc21)Sc1ccccc1N=C3c1ccc(C(=O)O)cc1
inactive: Potency [1] | Potency [2] | Potency [3] | Potency [4] | Potency [5] | Potency [6]
